Assay results: publication PMC5540273 (PLoS ONE, 2017)

Tests used:
Conditions in all cases: concentration: 1 μM, replicates: in singlicate; n = 1
[1] = system: RPS6KA4(Kin.Dom.1-N-terminal)
[2] = system: RPS6KA4(Kin.Dom.2-C-terminal)
[3] = system: RPS6KA5(Kin.Dom.1-N-terminal)
[4] = system: RPS6KA5(Kin.Dom.2-C-terminal)
[5] = system: T1, RSK1(Kin.Dom.1-N-terminal)
T1 construct: gene RPS6KA1

[6] = system: T2, RSK1(Kin.Dom.2-C-terminal)
T2 construct: gene RPS6KA1

[7] = system: T3, RSK2(Kin.Dom.1-N-terminal)
T3 construct: gene RPS6KA3

[8] = system: T4, RSK2(Kin.Dom.2-C-terminal)
T4 construct: gene RPS6KA3

[9] = system: T5, RSK3(Kin.Dom.1-N-terminal)
T5 construct: gene RPS6KA2

[10] = system: T6, RSK3(Kin.Dom.2-C-terminal)
T6 construct: gene RPS6KA2

[11] = system: T7, RSK4(Kin.Dom.1-N-terminal)
T7 construct: gene RPS6KA6

[12] = system: T8, RSK4(Kin.Dom.2-C-terminal)
T8 construct: gene RPS6KA6

S6K1 = system: S6K1
SBK1 = system: SBK1
SGK2 = system: SGK2
SGK3 = system: SGK3
SGK = system: SGK
SIK2 = system: SIK2
SIK = system: SIK
SLK = system: SLK
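Also: KINOMEscan kinase panel screen.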

| SMILES | %Inh [1] | %Inh [2] | %Inh [3] | %Inh [4] | %Inh [5] | %Inh [6] | %Inh [7] | %Inh [8] | %Inh [9] | %Inh [10] | %Inh [11] | %Inh [12] | %Inh (S6K1) | %Inh (SBK1) | %Inh (SGK2) | %Inh (SGK3) | %Inh (SGK) | %Inh (SIK2) | %Inh (SIK) | %Inh (SLK) |
| --- | --- | --- | --- | --- | --- | --- | --- | --- | --- | --- | --- | --- | --- | --- | --- | --- | --- | --- | --- | --- |
| CN1CCN(Cc2cccc(-c3ccc4c(Nc5ccc(Oc6ccccc6)cc5)ccnc4c3)c2)CC1 [GW578342] | 0% | 0% | 0% | 21% | 26% | 99.1% | 0% | 15% | 0% | 7% | 0% | 0% | 0% | 11% | 0% | 1% | 7% | 1% | 0% | 0% |
| Nc1ncc(-c2ccc3nccc(-c4ccncc4)c3c2)cc1S(=O)(=O)N1CCOCC1 [GSK1627798] | 0% | 0% | 18% | 0% | 14% | 0% | 0% | 0% | 7% | 0% | 14% | 22% | 0% | 3% | 0% | 7% | 0% | 0% | 0% | 36% |
| CN(C)Cc1ccc(-c2ccc3c(Nc4ccc(Oc5ccccn5)cc4)ccnc3c2)o1 [GW567148] | 2% | 0% | 4% | 0% | 0% | 0% | 1% | 0% | 0% | 0% | 17% | 0% | 5% | 8% | 0% | 0% | 0% | 79% | 99.2% | 31% |
| c1ccc(-c2n[nH]cc2Nc2ccnc3ccccc23)nc1 [GW694077] | 3% | 56% | 5% | 56% | 19% | 16% | 27% | 24% | 0% | 30% | 1% | 6% | 33% | 25% | 61% | 47% | 89% | 0% | 0% | 0% |
| COc1cc(Nc2ncc3c(C)nc(-c4cc5ccccc5[nH]4)n3n2)cc(OC)c1OC [GW869516] | 44% | 0% | 0% | 7% | 91.7% | 0% | 49% | 32% | 66% | 0% | 7% | 3% | 0% | 0% | 0% | 1% | 0% | 29% | 20% | 63% |
| Cn1cc(-c2ccc3c(c2)CCN3C(=O)Cc2cccc(F)c2)c2c(N)ncnc21 [GSK2603358] | 7% | 0% | 35% | 0% | 20% | 3% | 0% | 0% | 20% | 0% | 0% | 43% | 12% | 30% | 18% | 2% | 0% | 0% | 4% | 55% |
| COc1cccc(-c2ccc3c(NC(=O)C4CC4)n[nH]c3n2)c1 [SB-710903] | 2% | 0% | 20% | 12% | 20% | 0% | 0% | 22% | 6% | 1% | 5% | 21% | 8% | 0% | 5% | 2% | 19% | 0% | 0% | 30% |
| O=c1[nH]cc(-c2ccc(N3CCOCC3)cc2)c2sc(-c3cn[nH]c3)cc12 [GSK2276055] | 2% | 0% | 0% | 28% | 29% | 24% | 23% | 7% | 14% | 22% | 0% | 18% | 0% | 0% | 0% | 13% | 0% | 0% | 0% | 0% |
| Clc1ccc(-c2nn3ncccc3c2-c2ccnc(Nc3ccc4c(c3)OCCO4)n2)cc1 [GW829116] | 4% | 0% | 0% | 8% | 18% | 32% | 23% | 0% | 0% | 0% | 0% | 88% | 9% | 0% | 0% | 0% | 35% | 30% | 1% | 87% |
| Fc1ccc(-c2ncn(C3CCNCC3)c2-c2ccnc(Oc3ccc(-c4ccccc4)cc3)n2)cc1 [SB-245391] | 12% | 0% | 0% | 6% | 27% | 0% | 34% | 41% | 0% | 0% | 18% | 9% | 11% | 52% | 18% | 12% | 12% | 4% | 12% | 0% |
| CSc1cccc2c(-c3ccncn3)c(-c3ccc(F)cc3)nn12 [GW514786] | 28% | 0% | 3% | 7% | 5% | 38% | 0% | 11% | 11% | 0% | 0% | 90% | 0% | 2% | 15% | 0% | 1% | 2% | 2% | 22% |
| CC(=O)N1CCN(c2ccc(Nc3nccc(-c4sc(C(C)C)nc4-c4cccc(NS(=O)(=O)c5cccc(Cl)c5)c4)n3)cn2)CC1 [GSK1660437] | 10% | 0% | 14% | 0% | 10% | 0% | 0% | 4% | 5% | 0% | 0% | 6% | 0% | 16% | 0% | 19% | 16% | 89% | 99% | 72% |
| C[C@@H](Oc1cc(-n2cnc3cc(-c4ccnc(NCCS(C)(=O)=O)c4)ccc32)sc1C(N)=O)c1ccccc1Cl [GSK907232] | 57% | 0% | 4% | 0% | 11% | 2% | 32% | 4% | 66% | 0% | 20% | 14% | 0% | 1% | 13% | 0% | 4% | 50% | 20% | 99% |
| O=C(Nc1ccccc1F)NC1CCN(c2ccnc(Nc3ccc(F)cc3)n2)CC1 [GSK1379800] | 9% | 0% | 0% | 26% | 19% | 0% | 0% | 0% | 0% | 0% | 0% | 6% | 0% | 0% | 0% | 9% | 0% | 0% | 3% | 0% |
| CNC(=O)c1ccccc1Nc1nc(Nc2ccc(N3CCOCC3)cc2)ncc1Cl.Cl [GSK1576028] | 99.7% | 0% | 90% | 44% | 100% | 54% | 100% | 0% | 99.3% | 25% | 99.3% | 38% | 97% | 90.5% | 50% | 87% | 97.1% | 92.4% | 99% | 99.5% |
| c1ccc(Oc2ccc(Nc3ccnc4cc(-c5ccc(CNCCN6CCOCC6)o5)ccc34)cc2)nc1 [GW567145] | 0% | 0% | 0% | 0% | 93.3% | 0% | 0% | 0% | 0% | 0% | 0% | 0% | 0% | 8% | 0% | 0% | 17% | 78% | 96.4% | 8% |
| O=C(Nc1cccc(-c2nn3ccccc3c2-c2ccnc(Nc3cccc(C(F)(F)F)c3)n2)c1)c1c(F)cccc1F [GSK292658] | 10% | 0% | 18% | 0% | 81% | 0% | 3% | 5% | 0% | 14% | 0% | 0% | 0% | 20% | 0% | 8% | 11% | 0% | 9% | 54% |
